From PubChem BioAssay
Sampled rows, rich in hits. Any-hit rate of the full collection: about 18%.
TDP1 inh – inhibitors of human tyrosyl-DNA phosphodiesterase TDP1 | Q9NUW8 | recombinant TDP1, AlphaScreen DNA substrate cleavage | Potency, µM (top dose mostly 130 µM), without a hit: top-dose activity change, negative = inhibition, hits mostly inhibitors | hit rate 0.28% among 350,000; further: nearly all actives have a fitted effect of over 40% in size
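Tdp1 1 nM final; 15 min RT w/ cpd; substrate 15 nM, 5 min; beads 10 ug/ml, 10 min; AlphaScreen read. Neg ctrl: no enzyme.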
DT40 TDP1 CPT – growth inhibition of DT40 Tdp1-/-;hTDP1 cells with camptothecin (screen for TDP1 inhibitors). Potency, µM (titrated, usually from 46.2 µM), for inactives: at the highest dose activity change, negative = growth inhibition, most hits filed as inhibitors. AID 686979. hit rate 12% among 420,000. chicken DT40 Tdp1-/-;hTDP1 cells + 20 nM CPT, ATP luminescence, 48 h; further: nearly all actives have a fitted effect of over 55% in size
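Chicken DT40 Tdp1-/- cells complemented with human TDP1, 400 cells/well, exposed to compounds plus 20 nM camptothecin for at least 48 h at 37 C; viability read as ATP content by CellTiter-Glo luminescence.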
PLK1 PBD inh – inhibitors of human PLK1 polo-box domain binding; hit rate 2.8% among 360,000; Potency, µM, for inactives: max response, negative = inhibition, hits mostly inhibitors; Plk1 PBD binding of FITC phosphopeptide, fluorescence polarization; P53350; further: series mostly up to about 57 µM; nearly all actives have a fitted effect of over 65% in size
GCN5L2 inh – blocks human GCN5L2 histone acetyltransferase. Potency, µM (doses to about 58.9 µM), for the others: at the highest dose activity change, negative = inhibition, actives largely listed as inhibitors. Q92830. hit rate 0.21% among 390,000. AID 504327. GCN5L2 HAT assay, ThioGlo1 CoA-SH fluorescence
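GCN5L2 (20nM final) in 50mM HEPES, 0.1mM EDTA pH 7.5, 0.01% Tween-20 was preincubated 15 min at room temperature with compound, then given ThioGlo1 (50uM), H3(1-25) peptide (75uM) and acetyl-CoA (70uM); CoA-thiol fluorescence (Ex340/Em540) was read at 0 and 20 min.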
TDP1 cell noCPT – qHTS for Inhibitors of human tyrosyl-DNA phosphodiesterase 1 (TDP1): qHTS in cells in absence of CPT. DT40 Tdp1-/- hTDP1 cells, no CPT, ATP luminescence, 48 h. hit rate 15% among 420,000. Potency, µM (titrated, usually from 46.2 µM), inactives show at the highest dose activity change, negative = growth inhibition, hits mostly inhibitors; further: nearly all actives have a fitted effect of over 55% in size
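Chicken DT40 Tdp1-/- cells stably complemented with human TDP1 were seeded at 400 cells/well with DMSO in place of 20 nM camptothecin. After compound pinning, cells grew at least 48 hr at 37 °C; viability read by CellTiter-Glo luminescence.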
VDR inh – inhibitors of human vitamin D receptor | VDR-SRC2-3 peptide fluorescence polarization, 2 h | Potency, µM, inactives show max response, negative = inhibition, most hits filed as inhibitors | hit rate 0.93% among 400,000 | AID 504847
Target sequence (P11473 whole entry, looked up): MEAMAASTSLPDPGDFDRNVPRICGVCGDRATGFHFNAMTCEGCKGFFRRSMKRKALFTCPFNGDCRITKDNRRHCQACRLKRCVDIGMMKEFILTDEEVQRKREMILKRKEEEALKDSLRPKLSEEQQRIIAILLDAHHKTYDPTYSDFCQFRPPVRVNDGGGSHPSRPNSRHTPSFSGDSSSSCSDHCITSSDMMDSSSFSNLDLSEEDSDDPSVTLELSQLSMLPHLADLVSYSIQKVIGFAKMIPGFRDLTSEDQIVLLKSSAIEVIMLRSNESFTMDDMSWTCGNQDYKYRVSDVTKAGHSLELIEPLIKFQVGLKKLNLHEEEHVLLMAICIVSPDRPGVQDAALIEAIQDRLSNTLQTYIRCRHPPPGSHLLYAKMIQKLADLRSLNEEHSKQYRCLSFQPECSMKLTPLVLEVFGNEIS
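VDR–SRC2-3 interaction, FP format. Cmpds 23 nl via pintool, brief spin, 2 h ambient incubation.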
* = called active by the depositor; ? = inconclusive; / = no result shown; [ ] = remark or other dose. The call rests on the fitted dose curve; in most records, active means well fitted curve in the direction sought with a large enough effect; inconclusive means small, poorly fitted or top-dose-only effect, or another doubt; inactive means no such curve, though single readings can be large; an effect the other way counts as inactive or inconclusive. On the % scale 0 is the no-effect control and ±100 the full control effect; potency means the concentration at half of the fitted maximal effect.

SMILES	TDP1 inh	DT40 TDP1 CPT	PLK1 PBD inh	GCN5L2 inh	TDP1 cell noCPT	VDR inh
CCOC(=O)c1sc(=S)n(CC)c1NC(=O)c1ccccc1C	/	-5%	0%	2%	-12%	-17%
COc1ccc(/C=N/NC(=O)c2cccs2)c2ccccc12	/	?	-5%	/	8.2µM*	-5%
Cc1ccc(C2=NN(CC(=O)NCCc3ccc(Cl)cc3)C(=O)CC2)cc1	8%	?	/	-5%	?	-27%
O=C(c1ccc2c(c1)OCO2)N1CCN(c2ccc(C(F)(F)F)cn2)CC1	0%	?	-4%	-1%	?	-5%
C1=Cc2ccccc2/C1=C\c1ccc2c(c1)OCO2	/	-24%	/	/	-37%	/
Cc1cccc(C)c1NC(=O)C(CCc1ccccc1)n1c(=O)c(-c2ccccc2)nc2ccccc21 (stereo not given)	/	3.3µM*	-19%	/	4.1µM*	/
Cc1ccccc1-c1nc(CS(=O)(=O)CC(=O)Nc2c(C)cccc2C)c(C)o1	5%	?	/	1%	18µM*	-9%
CCOC(=O)c1ccccc1NC(=O)CSc1ccc(-c2sc(C)nc2C)nn1	11%	15µM*	/	-6%	12µM*	-15%
CN(C)CCN(C(=O)c1ccco1)c1nc2cc3c(cc2s1)OCCO3	4%	4.6µM*	1%	-5%	3.7µM*	-7%
COCCNC(=O)c1onc(CSc2ccccn2)c1C(=O)NCCOC	/	0%	-17%	/	2%	-13%
COc1ccc(/C=C/C(=O)NCC(=O)N/N=C/c2cc(Br)ccc2OCc2ccccc2)cc1	5%	?	-2%	-10%	?	12%
CCCN(CCC)c1nc(N)nc(C#N)n1	1%	?	/	/	18µM*	?
COc1ccc(-c2nnc(SCC(=O)N(C)C3CCCCC3)o2)cc1OC	6%	16µM*	/	-4%	12µM*	21%
O=C1/C(=C/Nc2ccc3c(c2)OCO3)CCc2ccccc21	1%	26µM*	-18%	-3%[0.501 µM]	?	-6%
c1ccc2c(NCCc3c[nH]c4ccccc34)c3ccccc3nc2c1	/	2.6µM*	-5%	-23%	2.9µM*	-24%
CN1CCN(c2nc(-c3cccnc3)nc3scc(-c4ccccc4)c23)CC1	5%	?	1%	-8%	23µM*	3%
OCCNc1nnc(-c2ccccc2)c(-c2ccccc2)n1	/	?	-3%	/	?	0%
COC(=O)N1C(=O)[C@](c2ccccc2)(C(C)C)N1C(=O)OC	/	?	?	-4%	?	-10%
O=C(Nc1c2c(nn1-c1cccc(Cl)c1)CS(=O)(=O)C2)c1ccco1	0%	4%	-19%	-9%	14%	-5%
CC1CN(C(=O)Nc2ccc(C(=O)NCCc3ccccc3Cl)cc2)c2ccccc2S1 (stereo not given)	8%	23µM*	/	-1%	21µM*	12%
CCCC(=O)N(c1ccc2oc3c(c2c1)CCCC3)S(=O)(=O)c1cc(C)ccc1C	/	/	/	-14%	/	7%
NC(=O)c1cccc(-c2cnc(N)c(C(=O)c3cccnc3)n2)c1	/	2.3µM*	-12%	/	9.2µM*	13%
Cn1cc(C=O)c2cc(F)ccc21	5%	-1%	-2%	-4%	0%	-16%
CC(C)(C)c1ccc(C(=O)N2CCC2(C)C(=O)Nc2cccc(C#N)c2)cc1 (stereo not given)	/	16µM*	-6%	/	16µM*	/
OC[C@H]1O[C@@H](n2cnc3c(NCc4ccccc4)ncnc32)[C@H](O)[C@@H]1O	14%[56.1 µM]	2.7µM*	/	-3%	1.9µM*	11%
SMILES	TDP1 inh	DT40 TDP1 CPT	PLK1 PBD inh	GCN5L2 inh	TDP1 cell noCPT	VDR inh
Cc1ccccc1-c1cc(C(=O)NCc2ccco2)n(CC2CC(c3cccnc3)=NO2)n1 (stereo not given)	2%	18µM*	-20%	-9%	21µM*	-9%
Clc1ccc(/C=N/N2CCN(Cc3ccccc3Cl)CC2)cc1	7%	-1%	-2%	-8%	?	-16%
CCC(C(=O)Nc1cc(OC)ccc1OC)n1c(C)c2cnn(-c3ccccc3)c(=O)c2c1C (stereo not given)	8%	?	/	-10%	?	12%
Nc1nc(NCCCN2CCOCC2)nc(Nc2ccc(F)cc2)c1[N+](=O)[O-]	6%	?	3%	-4%	?	-9%
COc1ccc2oc(C(=O)OCC(=O)Nc3ccc(C)c(S(=O)(=O)N4CCOCC4)c3)c(C)c2c1	/	1%	2%	/	-3%	/
CCOc1ccc(CCNc2cc(C)nc3ncnn23)cc1OCC	-1%	21µM*	-4%	0%	15µM*	-7%
O=C(Nc1nc2ccccc2s1)c1ccc(N2CCCCC2)c([N+](=O)[O-])c1	9%	23µM*	-5%	-9%	15µM*	-8%
CCCCCn1c(=O)c(-c2nc3ccccc3[nH]2)c(O)c2ccccc21	3%	21µM*	-5%	-4%	9.2µM*	-5%
COc1ccc2nc(NC(=O)CCc3cc(OC)c(OC)c(OC)c3)sc2c1	5%	?	-7%	-7%	21µM*	-18%
CC(=O)Nc1ccc(CN(C)c2c(C)nc3ccc(C(=O)NCCCn4ccnc4)cn23)cc1	/	12%	-6%	/	7%	/
CSc1nc(C)cc(OCC(=O)N/N=C/c2ccccc2O)n1	4%	2.9µM*	-7%	25%	?	-25%
CCN(CC)c1ccc2cc(-c3nc(-c4ccc(Cl)cc4Cl)cs3)c(=O)oc2c1	3%	2%	/	-6%	1%	-5%
CSc1ncc(C(=O)N2CCN(c3cc(C)ccc3C)CC2)c(C)n1	-1%	21µM*	/	-14%	?	2%
COc1cccc2c1Oc1ncccc1N(C(=O)CCC(=O)NCCC(C)C)C2	3%	-26%	/	-3%	-19%	2%
O=C(OCC#CCSc1nnc(-c2c[nH]c3ccccc23)o1)c1ccc(F)cc1	-3%	/	/	/	/	/
Cc1cc(NC(=O)Cn2nc(-c3cccs3)ccc2=O)cc(C)c1Br	0%	29µM*	-5%	-6%	29µM*	16%
Cc1cccc(NC(=S)N/N=C/c2cccc(O)c2)c1C	/	2.6µM*	1%	-6%	2.6µM*	15%
COC(=O)N/N=C/c1cc(Br)ccc1O	0%	-1%	-1%	-1%	-14%	2%
CCOc1ccc(S(=O)(=O)N2CCCCC2)cc1NC(=O)CN1C(=O)NC(C)(c2ccc(C)cc2)C1=O (stereo not given)	0%	23µM*	-3%	-10%	16µM*	11%
CCOc1ccccc1NC(=O)CSc1nc(-c2cccs2)cc(C(F)(F)F)n1	-3%	-5%	/	-4%	-28%	-15%
COc1cc(CCC(=O)Nc2nnc(C)s2)cc(OC)c1OC	-4%	4.6µM*	-8%	0%	2.9µM*	10%
CNC(=S)N(CCN(C)C)Cc1cc2cc3c(cc2[nH]c1=O)OCO3	/	5%	-7%	-5%	-10%	14%
